Results published in publication PMC7862700, “An all-to-all approach to the identification of sequence-specific readers for epigenetic DNA modifications on cytosine”.

Columns and labels:
Assay in all cases: DAPPL (digital affinity profiling via proximity ligation, sequencing); 10 mM Tris-HCl pH 7.5, 50 mM NaCl, 1 mM DTT, 4% glycerol, room temperature, 30 min; GST-TFs on glutathione beads, 16-mer random dsDNA library, 0.1% formaldehyde crosslink after washing; high values mean tight binding
Conditions in all cases: protein: recombinant; tags: N-terminal GST; dsDNA, one strand shown
FEV = biological target: T1, FEV (Homo sapiens, UniProt Q99581 1-238)
T1 sequence: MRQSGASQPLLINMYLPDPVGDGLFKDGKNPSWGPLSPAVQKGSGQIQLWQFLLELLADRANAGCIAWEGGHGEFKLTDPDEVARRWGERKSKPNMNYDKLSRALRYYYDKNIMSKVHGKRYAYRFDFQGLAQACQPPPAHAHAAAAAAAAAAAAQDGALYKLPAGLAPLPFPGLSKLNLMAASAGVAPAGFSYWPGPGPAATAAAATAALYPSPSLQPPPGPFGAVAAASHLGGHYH
Summary of the method: (§1)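 GST fusions of human transcription factors were expressed in yeast and captured with glutathione beads. Once given DNA barcodes and pooled alongside a tag-only sample, they were incubated for 30 min at room temperature with 200 nmole of a random double-stranded 16-mer DNA library in Tris/NaCl/DTT/glycerol buffer, then washed, crosslinked (0.1% formaldehyde), proximity-ligated, PCR-amplified and sequenced on an Illumina NextSeq500. The binding signal of each hexamer is its read frequency for a factor divided by its frequency for the tag-only sample.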

ETV5 = ETV5 (Homo sapiens, UniProt P41161 1-510)
Summary of the method: as §1

SPIC = biological target: T2, SPIC (Homo sapiens, UniProt Q8N5J4 1-248)
T2 sequence: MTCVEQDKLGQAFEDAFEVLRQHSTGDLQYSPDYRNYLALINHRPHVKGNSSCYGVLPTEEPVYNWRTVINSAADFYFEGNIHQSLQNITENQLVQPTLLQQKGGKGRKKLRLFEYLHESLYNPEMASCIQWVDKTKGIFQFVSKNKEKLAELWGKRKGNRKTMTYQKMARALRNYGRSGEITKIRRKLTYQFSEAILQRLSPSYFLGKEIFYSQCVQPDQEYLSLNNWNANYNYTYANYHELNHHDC
Summary of the method: as §1

ELF4 = ELF4 (Homo sapiens, UniProt Q99607 1-663)
Summary of the method: as §1

ELK4 = biological target: T3, ELK4 (Homo sapiens, UniProt P28324-2 1-405)
T3 sequence: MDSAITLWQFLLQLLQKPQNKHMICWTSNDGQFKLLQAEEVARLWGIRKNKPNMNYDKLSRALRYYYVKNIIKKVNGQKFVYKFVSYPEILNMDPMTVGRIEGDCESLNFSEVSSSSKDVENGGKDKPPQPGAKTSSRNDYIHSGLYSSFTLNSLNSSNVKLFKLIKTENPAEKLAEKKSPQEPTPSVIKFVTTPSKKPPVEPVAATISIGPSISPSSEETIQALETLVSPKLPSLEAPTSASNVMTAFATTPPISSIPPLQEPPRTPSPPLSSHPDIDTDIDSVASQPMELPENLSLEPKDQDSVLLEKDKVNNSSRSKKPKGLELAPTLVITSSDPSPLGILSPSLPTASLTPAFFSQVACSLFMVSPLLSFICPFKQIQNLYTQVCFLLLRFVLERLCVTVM
Summary of the method: as §1

ETV2 = biological target: T4, ETV2 (Homo sapiens, UniProt O00321 1-342)
T4 sequence: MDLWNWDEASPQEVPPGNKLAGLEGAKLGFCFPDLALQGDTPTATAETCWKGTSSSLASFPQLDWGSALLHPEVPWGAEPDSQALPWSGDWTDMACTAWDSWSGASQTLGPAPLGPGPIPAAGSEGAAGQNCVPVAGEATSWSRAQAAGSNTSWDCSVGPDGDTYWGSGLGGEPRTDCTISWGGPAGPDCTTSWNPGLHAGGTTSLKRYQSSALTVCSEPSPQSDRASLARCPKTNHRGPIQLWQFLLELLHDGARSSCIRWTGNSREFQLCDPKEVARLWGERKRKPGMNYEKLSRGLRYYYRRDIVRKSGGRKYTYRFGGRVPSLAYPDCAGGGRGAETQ
Summary of the method: as §1

ELF3 = biological target: T5, ELF3 (Homo sapiens, UniProt P78545 1-371)
T5 sequence: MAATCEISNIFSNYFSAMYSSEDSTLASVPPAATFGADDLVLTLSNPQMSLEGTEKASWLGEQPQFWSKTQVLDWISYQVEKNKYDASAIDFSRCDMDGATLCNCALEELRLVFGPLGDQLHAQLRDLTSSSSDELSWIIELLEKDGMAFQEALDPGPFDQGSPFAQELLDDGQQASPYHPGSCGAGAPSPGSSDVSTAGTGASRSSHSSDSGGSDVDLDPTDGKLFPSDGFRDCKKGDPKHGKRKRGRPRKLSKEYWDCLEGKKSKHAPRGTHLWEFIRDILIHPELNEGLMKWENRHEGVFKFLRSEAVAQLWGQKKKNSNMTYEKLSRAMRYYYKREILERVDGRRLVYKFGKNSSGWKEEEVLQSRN
Summary of the method: as §1

ETV1 = ETV1 (Homo sapiens, UniProt P50549 1-477)
Summary of the method: as §1

ERF = biological target: T6, ERF (Homo sapiens, UniProt P50548 1-548)
T6 sequence: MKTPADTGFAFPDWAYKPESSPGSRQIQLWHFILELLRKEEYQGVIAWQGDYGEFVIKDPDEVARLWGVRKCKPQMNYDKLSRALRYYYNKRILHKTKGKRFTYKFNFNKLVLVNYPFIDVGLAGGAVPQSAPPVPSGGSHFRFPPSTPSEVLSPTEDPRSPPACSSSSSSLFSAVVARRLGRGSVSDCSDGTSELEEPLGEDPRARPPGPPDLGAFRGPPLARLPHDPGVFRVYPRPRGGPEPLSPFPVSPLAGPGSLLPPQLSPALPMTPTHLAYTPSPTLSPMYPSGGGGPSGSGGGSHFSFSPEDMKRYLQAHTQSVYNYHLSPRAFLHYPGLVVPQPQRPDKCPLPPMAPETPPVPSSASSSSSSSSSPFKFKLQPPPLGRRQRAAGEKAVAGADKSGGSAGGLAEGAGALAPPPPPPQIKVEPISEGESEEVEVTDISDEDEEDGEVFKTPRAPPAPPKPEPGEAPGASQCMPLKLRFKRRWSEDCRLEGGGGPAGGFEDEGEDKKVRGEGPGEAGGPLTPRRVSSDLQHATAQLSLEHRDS
Summary of the method: as §1

ETV3L = biological target: T7, ETV3L (Homo sapiens, UniProt Q6ZN32 1-361)
T7 sequence: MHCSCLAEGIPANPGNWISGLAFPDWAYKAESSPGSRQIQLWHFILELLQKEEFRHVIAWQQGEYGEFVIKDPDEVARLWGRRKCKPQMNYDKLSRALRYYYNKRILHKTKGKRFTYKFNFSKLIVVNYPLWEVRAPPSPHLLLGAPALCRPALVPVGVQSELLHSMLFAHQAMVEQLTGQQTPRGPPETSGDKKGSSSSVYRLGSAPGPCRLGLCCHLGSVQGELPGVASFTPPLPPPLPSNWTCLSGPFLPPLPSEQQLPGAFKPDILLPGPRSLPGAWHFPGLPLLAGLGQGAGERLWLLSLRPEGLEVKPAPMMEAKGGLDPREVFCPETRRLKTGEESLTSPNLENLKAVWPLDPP
Summary of the method: as §1

ETS2 = biological target: T8, ETS2 (Homo sapiens, UniProt P15036 1-469)
T8 sequence: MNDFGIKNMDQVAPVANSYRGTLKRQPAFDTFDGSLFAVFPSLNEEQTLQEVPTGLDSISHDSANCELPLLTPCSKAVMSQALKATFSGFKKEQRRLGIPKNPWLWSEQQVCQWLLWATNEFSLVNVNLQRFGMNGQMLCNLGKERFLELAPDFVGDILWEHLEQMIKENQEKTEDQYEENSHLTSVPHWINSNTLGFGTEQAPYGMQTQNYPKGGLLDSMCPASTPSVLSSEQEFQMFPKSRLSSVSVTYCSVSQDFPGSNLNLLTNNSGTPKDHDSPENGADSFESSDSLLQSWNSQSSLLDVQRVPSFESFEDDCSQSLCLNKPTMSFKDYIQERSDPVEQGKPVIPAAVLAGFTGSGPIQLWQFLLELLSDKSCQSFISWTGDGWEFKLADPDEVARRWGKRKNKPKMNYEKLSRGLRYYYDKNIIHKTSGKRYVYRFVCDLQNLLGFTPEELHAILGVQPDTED
Summary of the method: as §1

SPDEF = biological target: T9, SPDEF (Homo sapiens, UniProt O95238 1-335)
T9 sequence: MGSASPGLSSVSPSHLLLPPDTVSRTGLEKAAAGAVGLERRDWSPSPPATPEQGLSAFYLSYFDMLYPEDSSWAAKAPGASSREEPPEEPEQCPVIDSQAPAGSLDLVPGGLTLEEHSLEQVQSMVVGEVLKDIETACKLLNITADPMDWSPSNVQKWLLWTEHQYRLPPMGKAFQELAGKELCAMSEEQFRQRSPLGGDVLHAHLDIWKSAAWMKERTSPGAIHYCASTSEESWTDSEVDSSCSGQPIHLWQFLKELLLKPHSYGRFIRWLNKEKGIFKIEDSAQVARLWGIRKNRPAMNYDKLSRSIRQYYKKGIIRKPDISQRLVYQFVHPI
Summary of the method: as §1

ETV7 = biological target: T10, ETV7 (Homo sapiens, UniProt Q9Y603 1-341)
T10 sequence: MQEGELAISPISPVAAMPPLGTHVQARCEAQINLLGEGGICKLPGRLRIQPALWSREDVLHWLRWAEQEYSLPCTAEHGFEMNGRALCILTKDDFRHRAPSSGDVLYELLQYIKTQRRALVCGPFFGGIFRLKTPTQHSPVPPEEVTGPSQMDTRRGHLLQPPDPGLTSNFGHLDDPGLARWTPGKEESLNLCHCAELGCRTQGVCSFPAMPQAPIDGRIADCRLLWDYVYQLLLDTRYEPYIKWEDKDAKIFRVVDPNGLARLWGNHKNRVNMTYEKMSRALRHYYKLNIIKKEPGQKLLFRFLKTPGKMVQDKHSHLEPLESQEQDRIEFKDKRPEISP
Summary of the method: as §1

ELF5 = biological target: T11, ELF5 (Homo sapiens, UniProt Q9UKW6-2 1-255)
T11 sequence: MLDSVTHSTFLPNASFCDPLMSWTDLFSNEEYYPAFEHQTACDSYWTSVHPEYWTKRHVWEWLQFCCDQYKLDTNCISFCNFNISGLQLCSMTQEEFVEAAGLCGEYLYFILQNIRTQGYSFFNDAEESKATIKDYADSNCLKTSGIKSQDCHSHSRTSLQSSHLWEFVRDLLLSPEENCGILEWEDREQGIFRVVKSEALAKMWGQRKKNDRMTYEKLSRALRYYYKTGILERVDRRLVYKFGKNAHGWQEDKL
Summary of the method: as §1

ETV3 = biological target: T12, ETV3 (Homo sapiens, UniProt P41162-2 1-143)
T12 sequence: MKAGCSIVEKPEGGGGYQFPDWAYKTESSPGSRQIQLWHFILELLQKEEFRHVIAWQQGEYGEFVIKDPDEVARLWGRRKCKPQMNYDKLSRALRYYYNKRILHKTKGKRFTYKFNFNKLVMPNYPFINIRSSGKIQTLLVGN
Summary of the method: as §1

ETV6 = ETV6 (Homo sapiens, UniProt P41212 1-452)
Summary of the method: as §1

ELF4, sequence (Q99607 whole entry): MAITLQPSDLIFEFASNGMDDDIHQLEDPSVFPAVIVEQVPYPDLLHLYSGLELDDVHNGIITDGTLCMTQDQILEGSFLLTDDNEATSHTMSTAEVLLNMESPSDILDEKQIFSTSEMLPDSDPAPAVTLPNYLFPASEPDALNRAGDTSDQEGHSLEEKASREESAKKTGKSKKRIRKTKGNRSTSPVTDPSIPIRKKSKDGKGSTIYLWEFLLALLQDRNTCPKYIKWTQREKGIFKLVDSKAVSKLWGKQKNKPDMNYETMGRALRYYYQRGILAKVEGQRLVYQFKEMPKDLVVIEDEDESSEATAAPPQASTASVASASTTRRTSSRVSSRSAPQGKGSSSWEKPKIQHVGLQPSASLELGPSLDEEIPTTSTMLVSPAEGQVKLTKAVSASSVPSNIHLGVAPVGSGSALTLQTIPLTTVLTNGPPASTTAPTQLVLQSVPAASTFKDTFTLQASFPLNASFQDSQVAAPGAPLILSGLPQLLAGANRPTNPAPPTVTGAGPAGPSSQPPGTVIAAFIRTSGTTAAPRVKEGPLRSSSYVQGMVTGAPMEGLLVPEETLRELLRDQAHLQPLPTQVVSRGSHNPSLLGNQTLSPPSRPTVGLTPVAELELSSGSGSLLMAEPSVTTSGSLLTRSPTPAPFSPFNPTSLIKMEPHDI
ETV6, sequence (P41212 whole entry): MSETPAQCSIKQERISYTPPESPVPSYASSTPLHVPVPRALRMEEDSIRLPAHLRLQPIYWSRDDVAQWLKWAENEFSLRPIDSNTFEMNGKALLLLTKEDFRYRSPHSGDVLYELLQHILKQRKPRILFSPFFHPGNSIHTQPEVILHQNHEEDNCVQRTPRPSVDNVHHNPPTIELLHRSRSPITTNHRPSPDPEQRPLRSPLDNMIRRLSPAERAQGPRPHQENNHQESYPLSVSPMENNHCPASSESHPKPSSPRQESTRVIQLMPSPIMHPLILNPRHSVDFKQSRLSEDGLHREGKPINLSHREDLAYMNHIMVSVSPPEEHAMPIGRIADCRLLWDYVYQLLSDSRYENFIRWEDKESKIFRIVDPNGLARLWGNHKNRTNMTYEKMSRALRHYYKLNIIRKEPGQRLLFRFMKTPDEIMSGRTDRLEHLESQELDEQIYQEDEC
ETV1, sequence (P50549 whole entry): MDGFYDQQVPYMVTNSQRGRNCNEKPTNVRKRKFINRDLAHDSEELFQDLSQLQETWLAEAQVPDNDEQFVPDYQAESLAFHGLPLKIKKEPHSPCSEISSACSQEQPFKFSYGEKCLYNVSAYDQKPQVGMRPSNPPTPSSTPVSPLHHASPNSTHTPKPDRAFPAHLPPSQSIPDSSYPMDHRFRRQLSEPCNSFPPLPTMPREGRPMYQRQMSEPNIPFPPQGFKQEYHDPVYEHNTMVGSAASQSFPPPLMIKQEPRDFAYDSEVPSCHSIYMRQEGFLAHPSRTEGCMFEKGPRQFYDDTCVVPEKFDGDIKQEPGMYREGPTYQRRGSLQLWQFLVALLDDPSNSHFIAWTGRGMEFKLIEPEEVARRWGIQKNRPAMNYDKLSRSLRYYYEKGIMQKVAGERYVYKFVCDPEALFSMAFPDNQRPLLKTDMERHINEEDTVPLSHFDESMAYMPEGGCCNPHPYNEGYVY
ETV5, sequence (P41161 whole entry): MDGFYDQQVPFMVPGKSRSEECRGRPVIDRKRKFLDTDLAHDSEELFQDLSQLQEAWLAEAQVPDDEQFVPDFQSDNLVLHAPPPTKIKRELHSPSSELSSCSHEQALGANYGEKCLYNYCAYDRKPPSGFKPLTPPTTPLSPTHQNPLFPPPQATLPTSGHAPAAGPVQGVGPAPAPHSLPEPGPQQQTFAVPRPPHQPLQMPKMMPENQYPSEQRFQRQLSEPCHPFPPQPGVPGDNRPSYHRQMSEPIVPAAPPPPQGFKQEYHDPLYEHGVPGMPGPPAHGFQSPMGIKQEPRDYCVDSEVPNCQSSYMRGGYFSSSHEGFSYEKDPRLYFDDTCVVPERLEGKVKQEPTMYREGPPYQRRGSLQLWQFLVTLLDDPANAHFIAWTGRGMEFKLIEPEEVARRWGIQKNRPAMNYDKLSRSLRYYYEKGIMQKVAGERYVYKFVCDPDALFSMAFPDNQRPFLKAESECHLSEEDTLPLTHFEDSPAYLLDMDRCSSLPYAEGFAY

Sequence | binding signal (FEV) | binding signal (ETV5) | binding signal (SPIC) | binding signal (ELF4) | binding signal (ELK4) | binding signal (ETV2) | binding signal (ELF3) | binding signal (ETV1) | binding signal (ERF) | binding signal (ETV3L) | binding signal (ETS2) | binding signal (SPDEF) | binding signal (ETV7) | binding signal (ELF5) | binding signal (ETV3) | binding signal (ETV6)
CACTGT | 1.09 fold enrichment (6-mer frequency, TF over GST control) | 1.1 fold enrichment (6-mer frequency, TF over GST control) | 1.19 fold enrichment (6-mer frequency, TF over GST control) | 1.15 fold enrichment (6-mer frequency, TF over GST control) | 1.17 fold enrichment (6-mer frequency, TF over GST control) | 1.25 fold enrichment (6-mer frequency, TF over GST control) | 1.04 fold enrichment (6-mer frequency, TF over GST control) | 1.11 fold enrichment (6-mer frequency, TF over GST control) | 1.16 fold enrichment (6-mer frequency, TF over GST control) | 1.09 fold enrichment (6-mer frequency, TF over GST control) | 1.13 fold enrichment (6-mer frequency, TF over GST control) | 1.11 fold enrichment (6-mer frequency, TF over GST control) | 1.13 fold enrichment (6-mer frequency, TF over GST control) | 1.12 fold enrichment (6-mer frequency, TF over GST control) | 1.12 fold enrichment (6-mer frequency, TF over GST control) | 1.05 fold enrichment (6-mer frequency, TF over GST control)
GTGACC | 1.36 fold enrichment (6-mer frequency, TF over GST control) | 1.22 fold enrichment (6-mer frequency, TF over GST control) | 1.34 fold enrichment (6-mer frequency, TF over GST control) | 1.27 fold enrichment (6-mer frequency, TF over GST control) | 1.36 fold enrichment (6-mer frequency, TF over GST control) | 1.12 fold enrichment (6-mer frequency, TF over GST control) | 1.3 fold enrichment (6-mer frequency, TF over GST control) | 1.24 fold enrichment (6-mer frequency, TF over GST control) | 1.24 fold enrichment (6-mer frequency, TF over GST control) | 1.26 fold enrichment (6-mer frequency, TF over GST control) | 1.25 fold enrichment (6-mer frequency, TF over GST control) | 1.32 fold enrichment (6-mer frequency, TF over GST control) | 1.3 fold enrichment (6-mer frequency, TF over GST control) | 1.25 fold enrichment (6-mer frequency, TF over GST control) | 1.38 fold enrichment (6-mer frequency, TF over GST control) | 1.1 fold enrichment (6-mer frequency, TF over GST control)
